Article PMC5540273 (PLoS ONE, 2017)

Assays:
Details in all cases: concentration: 1 μM, replicates: in singlicate; n = 1
[1] = tested on: AXL
[2] = tested on: T1, BIKE
T1 construct: gene BMP2K

[3] = tested on: BLK
[4] = tested on: BMPR1A
[5] = tested on: BMPR1B
[6] = tested on: BMPR2
[7] = tested on: BMX
[8] = tested on: BRAF
[9] = tested on: T2, BRK
T2 construct: gene PTK6

[10] = tested on: BRSK1
[11] = tested on: BRSK2
[12] = tested on: BTK
[13] = tested on: BUB1
[14] = tested on: CAMK1B
[15] = tested on: CAMK1D
[16] = tested on: CAMK1G
[17] = tested on: CAMK1
[18] = tested on: CAMK2A
[19] = tested on: CAMK2B
[20] = tested on: CAMK2D
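Note: KINOMEscan kinase panel screen.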

Row | SMILES | %Inh [1] | %Inh [2] | %Inh [3] | %Inh [4] | %Inh [5] | %Inh [6] | %Inh [7] | %Inh [8] | %Inh [9] | %Inh [10] | %Inh [11] | %Inh [12] | %Inh [13] | %Inh [14] | %Inh [15] | %Inh [16] | %Inh [17] | %Inh [18] | %Inh [19] | %Inh [20]
1 | CCc1ccc(-c2ccc3c(c2)-c2nn(C)cc2S(=O)(=O)N3C)cc1 | 8% | 0% | 0% | 0% | 0% | 0% | 0% | 32% | 0% | 0% | 11% | 13% | 0% | 0% | 5% | 16% | 2% | 9% | 19% | 25%
2 | O=C(NCCNc1ccnc(Nc2ccc(F)cc2)n1)Nc1ccc2c(c1)OCO2 [GSK1379882] | 0% | 17% | 7% | 0% | 10% | 0% | 7% | 0% | 0% | 11% | 0% | 0% | 18% | 0% | 9% | 0% | 20% | 0% | 0% | 4%
3 | Nc1ncnc2c1ncn2-c1cccc(F)c1 [SKF-97560] | 13% | 0% | 0% | 0% | 29% | 26% | 24% | 24% | 0% | 0% | 5% | 22% | 39% | 0% | 0% | 0% | 0% | 0% | 3% | 0%
4 | COc1cccc(C2=C(Nc3cccc(C(=O)O)c3)C(=O)NC2=O)c1 [SB-390770] | 0% | 15% | 1% | 12% | 0% | 10% | 14% | 0% | 7% | 0% | 17% | 0% | 8% | 30% | 0% | 33% | 3% | 22% | 33% | 0%
5 | Nc1n[nH]c2nnc(-c3ccccc3)c(-c3ccccc3)c12 [GW554060] | 0% | 22% | 35% | 0% | 41% | 0% | 22% | 2% | 8% | 10% | 0% | 2% | 60% | 5% | 0% | 4% | 3% | 0% | 0% | 0%
6 | Cc1nnc(-c2ccc(C)c(-c3ccc(C(=O)O)cc3)c2)o1 [GW608005] | 0% | 0% | 31% | 0% | 0% | 0% | 0% | 0% | 0% | 2% | 8% | 0% | 17% | 8% | 4% | 0% | 2% | 0% | 0% | 0%
7 | O=c1cc(N2CCOCC2)nc2n(Cc3ccc(F)c(Cl)c3)ccn12 [GSK2297099] | 0% | 0% | 13% | 0% | 0% | 0% | 5% | 8% | 0% | 0% | 0% | 0% | 0% | 32% | 9% | 11% | 17% | 0% | 0% | 23%
8 | Cc1nn2c(=O)cc(N3CCOCC3)nc2n1Cc1cccc(Cl)c1Cl [GSK2342769] | 4% | 2% | 18% | 0% | 0% | 4% | 12% | 7% | 1% | 0% | 0% | 0% | 12% | 28% | 8% | 8% | 9% | 0% | 0% | 1%
9 | CC(C)(C)c1ccc(C(=O)Nc2cn3cc(-c4ccccc4)ccc3n2)cc1 | 0% | 0% | 0% | 8% | 0% | 0% | 13% | 0% | 0% | 0% | 0% | 0% | 0% | 6% | 0% | 0% | 0% | 0% | 0% | 0%
10 | Nc1nccc2scc(-c3ccc4c(c3)CCN4C(=O)Cc3ccccc3)c12 [GSK2576924] | 36% | 8% | 1% | 0% | 0% | 2% | 19% | 0% | 43% | 0% | 0% | 0% | 0% | 33% | 10% | 0% | 9% | 10% | 2% | 4%
11 | Fc1cccc(CSc2nnc(-c3ccc4c(c3)CCO4)o2)c1 | 0% | 0% | 0% | 1% | 5% | 0% | 0% | 7% | 2% | 0% | 0% | 33% | 25% | 0% | 0% | 2% | 6% | 16% | 24% | 0%
12 | COc1cc(OC)cc(-c2cc3cnc(N)nc3nc2NC(=O)NC(C)(C)C)c1 | 0% | 0% | 8% | 54% | 0% | 0% | 0% | 10% | 0% | 0% | 6% | 0% | 0% | 0% | 0% | 0% | 0% | 0% | 0% | 4%
13 | O=C(Nc1n[nH]c2nc(-c3ccccc3)c(Br)cc12)C1CC1 [SB-708998] | 0% | 28% | 8% | 16% | 0% | 0% | 7% | 31% | 0% | 60% | 32% | 0% | 11% | 26% | 4% | 0% | 4% | 0% | 0% | 4%
14 | COc1cc2ncn(-c3cc(OCCCc4ccccc4)c(C(N)=O)s3)c2cc1OC [GSK205189] | 13% | 36% | 12% | 0% | 0% | 0% | 11% | 0% | 1% | 1% | 3% | 0% | 20% | 0% | 16% | 24% | 14% | 0% | 0% | 16%
15 | COc1ccc(CNC(=O)NC2CCN(c3ccnc(Nc4ccc(F)cc4)n3)C2)cc1 (stereo not drawn) [GSK1379706] | 10% | 0% | 3% | 6% | 0% | 22% | 26% | 3% | 21% | 0% | 3% | 18% | 50% | 0% | 4% | 8% | 5% | 0% | 0% | 18%
16 | CCC(=O)c1c(-c2ccccc2)c2cc(Cl)ccc2c(=O)n1Cc1cc(S(C)(=O)=O)n(CCC(C)(C)O)n1 | 10% | 21% | 12% | 0% | 6% | 9% | 33% | 1% | 7% | 11% | 0% | 23% | 14% | 0% | 0% | 33% | 7% | 15% | 0% | 24%
17 | Cc1nc(N(C)[C@H]2CN(C(=O)CC#N)CC[C@H]2C)c2cc[nH]c2n1 | 9% | 0% | 18% | 0% | 10% | 8% | 0% | 0% | 0% | 0% | 0% | 0% | 0% | 0% | 15% | 1% | 22% | 0% | 5% | 0%
18 | Cn1c(=O)c(F)c(Nc2ccc(I)cc2F)c2c(=O)n(OC[C@H](O)CO)cnc21 | 10% | 30% | 9% | 0% | 0% | 0% | 0% | 0% | 2% | 0% | 15% | 0% | 0% | 0% | 8% | 0% | 0% | 4% | 12% | 9%
19 | Nc1nc(-c2ccccc2F)c(-c2ccnc3ccccc23)s1 [GW560459] | 0% | 17% | 39% | 0% | 13% | 2% | 0% | 7% | 0% | 0% | 4% | 0% | 61% | 0% | 0% | 0% | 6% | 0% | 0% | 0%
20 | COC(=O)c1c(-c2ccccc2)c2cc(Br)ccc2c(=O)n1Cc1ccc(S(C)(=O)=O)cc1 | 7% | 0% | 9% | 0% | 19% | 3% | 17% | 57% | 0% | 29% | 0% | 47% | 15% | 0% | 26% | 21% | 42% | 21% | 6% | 18%
21 | Cc1nnc(-c2ccc3ncn(-c4ccc(S(C)=O)cc4)c3c2)o1 (stereo not drawn) | 4% | 0% | 0% | 19% | 0% | 0% | 12% | 0% | 19% | 0% | 0% | 0% | 0% | 13% | 0% | 2% | 11% | 0% | 0% | 4%
